Rows were chosen to be rich in hits. Some 12% of all compounds tested hit in one or more screens of this group.
G9a inh: blocks human histone lysine methyltransferase G9a; Potency, µM (doses to about 102 µM), for the others: top-dose activity, negative = inhibition, most hits filed as inhibitors; G9a H3K9 monomethylation, AlphaScreen, 2 h; 8.8% of 350,000 active; also: % is scaled to controls: 0 for no effect and ±100 for the full control effect; nearly all actives have a fitted effect of over 75% in size
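Quantitative HTS format: methyltransferase activity on a biotin-tagged H3K9 peptide is measured by AlphaScreen, using a rabbit anti-monomethyl-H3K9 antibody with streptavidin donor and anti-IgG acceptor beads. Final levels are 20 nM enzyme, 500 nM peptide, 20 uM SAM; 2 h RT.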
JMJD2A Tudor: JMJD2A Tudor domain (human) inhibition; O75164; AlphaScreen JMJD2A-Tudor / H3K4me3 peptide binding; Potency, µM (doses to about 114 µM), without a hit: at the highest dose activity change, negative = inhibition, usual class: inhibitors; 4.4% of 390,000 active; AID 504339; also: % is scaled to controls: 0 for no effect and ±100 for the full control effect; nearly all actives have a fitted effect of over 50% in size
BAZ2B inh: BAZ2B (human) inhibition; AID 504333; Potency, µM (highest dose often 114 µM), without a hit: at the top dose activity change, negative = inhibition, usual class: inhibitors; 4.4% of 360,000 active; Q9UIF8; AlphaScreen BAZ2B-H3K14Ac peptide displacement; also: % is scaled to controls: 0 for no effect and ±100 for the full control effect; nearly all actives have a fitted effect of over 60% in size
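BAZ2B 50 nM plus b-H3(5-23)K14Ac 50 nM, PBS pH 7.4/0.01% Tween-20, 30 min RT; compound added (max 110 uM), 30 min RT; streptavidin donor/Ni-chelate acceptor beads 10 ug/mL final, 20 min dark; AlphaScreen read.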
HP1b binding inh: inhibitors of HP1-beta chromodomain binding to methylated histone tails. AlphaScreen HP1-beta / biotin-H3K9me3 peptide binding. 0.56% of 390,000 active. Potency, µM (titrated, usually from 114 µM), inactives show top-dose activity change, negative = inhibition, most hits filed as inhibitors; also: nearly all actives have a fitted effect of over 70% in size
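AlphaScreen: HP1-beta (50 nM) preformed 30 min with biotin-H3(1-18)K9me3 peptide (50 nM) in PBS pH 7.4, 0.01% Tween-20. Compound added for 30 min at RT, then streptavidin donor/nickel chelate acceptor beads (10 ug/mL) for 30 min.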
TDP1 inh: blocks human tyrosyl-DNA phosphodiesterase 1; recombinant TDP1, AlphaScreen DNA substrate cleavage; Potency, µM (doses to about 130 µM), inactives show at the top dose activity change, negative = inhibition, most hits filed as inhibitors; Q9NUW8; AID 485290; 0.28% of 350,000 active; also: % is scaled to controls: 0 for no effect and ±100 for the full control effect; nearly all actives have a fitted effect of over 40% in size
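E. coli-derived human Tdp1, 1 nM final. Cpd preinc 15 min RT; substrate 15 nM final, 5 min RT; AS bead mix 10 ug/ml final, 10 min RT. Signal loss = tyrosine-FITC cleavage. No-enzyme wells = max signal.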
Sfp inh: Sfp phosphopantetheinyl transferase inhibition; Q9F4F7; Biochemical Sfp PPTase activity, qHTS; 3.5% of 310,000 active; Potency, µM, without a hit: largest response in the series, negative = inhibition, usual class: inhibitors;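 also: the enzyme is Sfp with the accession as filed and its product quenches rhodamine fluorescence; 0% = enzyme reaction without inhibitor and -100% = no enzyme wells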
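Buffer: 50 mM Hepes-Na pH 7.6, 10 mM MgCl2, 0.01% Nonidet P-40, 0.01% BSA. Enzyme 15 nM, pre-exposed to compound 15 min; substrates then added and fluorescence change tracked over 30 min.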
Starred values were filed as active, the others as inactive; ! = a repeat was not active; [ ] = remark or other dose. Calls follow the shape of the dose curve; as a rule, active = well fitted curve in the direction sought with a large enough effect; inconclusive = small, poorly fitted or top-dose-only effect, or another doubt; inactive = no such curve, though single readings can be large; an effect the other way counts as inactive or inconclusive. Potency is read from the fitted curve at half-maximal effect.

What do the screens show for `CCCc1nn2c(=O)cc(COC(=O)c3cccc(NC(=O)COc4ccc(F)cc4)c3)nc2s1`?
G9a inh: -6%[12.7 µM]; JMJD2A Tudor: 1%; BAZ2B inh: -10%; HP1b binding inh: 13%; TDP1 inh: -6%

What do the screens show for `Cc1nc(-n2nc(C)c(Cc3ccccc3Cl)c2C)sc1C(=O)Nc1ccccc1F`?
G9a inh: -13%[59 µM]; JMJD2A Tudor: 4%; BAZ2B inh: 2%; HP1b binding inh: 45%; TDP1 inh: 5%

What do the screens show for `COc1ccc(S(=O)(=O)Oc2cc(C(=S)N3CCOCC3)ccc2OC)cc1`?
G9a inh: 35µM*; JMJD2A Tudor: -30%; BAZ2B inh: -26%; HP1b binding inh: -8%; TDP1 inh: 5%; Sfp inh: -4%

Results for CCCN(CCC)CC(O)Cn1cc(/C=C/C(=O)c2ccc(OCC)cc2)c2ccccc21 (stereo not given) ?
G9a inh: -39%[59 µM]; JMJD2A Tudor: inconclusive; BAZ2B inh: inconclusive; HP1b binding inh: -1%; TDP1 inh: 8%

How did CC(C)CC(=O)Nc1nnc(SCC(=O)NCC2CCCO2)s1 (stereo not given) do in these assays?
G9a inh: 8%; JMJD2A Tudor: -2%; BAZ2B inh: -11%; HP1b binding inh: 21%; TDP1 inh: 5%[56.1 µM]; Sfp inh: -2%

How did CCN(CC)C(=O)CSc1nnc2[nH]c(=O)cc(C)n12 do in these assays?
G9a inh: -2%[59 µM]; JMJD2A Tudor: -4%; BAZ2B inh: 0%; HP1b binding inh: 23%; TDP1 inh: 3%

What do the screens show for `COc1ccc(N2CC(NC(=O)C(=O)c3c(C)[nH]c4ccccc34)CC2=O)cc1` (stereo not given)?
G9a inh: -1%[59 µM]; JMJD2A Tudor: -5%; BAZ2B inh: -11%; HP1b binding inh: 36%; TDP1 inh: 5%

Results for N#Cc1c(NC(=O)CSc2nc3c(c(C(F)(F)F)n2)CCc2ccccc2-3)sc2c1CCCC2 ?
G9a inh: 11µM*; JMJD2A Tudor: -14%; BAZ2B inh: 9%; HP1b binding inh: -9%; TDP1 inh: 3%; Sfp inh: -20%

What do the screens show for `COc1ccc(-c2nc(N)n(C(=O)c3cccs3)n2)cc1`?
G9a inh: -3%[59 µM]; JMJD2A Tudor: 89µM*; BAZ2B inh: -9%; HP1b binding inh: 12%; TDP1 inh: 5%; Sfp inh: -1%

What do the screens show for `C#CCOCCOCCOCCNc1nc(N2CCN(C(=O)C(Cc3ccc(O)cc3)n3cc(C(N)CC(C)C)nn3)CC2)nc(N2CCN(C(=O)C(Cc3cc4ccccc4[nH]3)n3cc(C(N)Cc4ccc(O)cc4)nn3)CC2)n1` (stereo not given)?
G9a inh: -1%[12.7 µM]; BAZ2B inh: 35µM*; TDP1 inh: 8%; Sfp inh: -13%

How did O=C(N/N=C/c1ccccn1)c1sc2ccccc2c1Cl do in these assays?
JMJD2A Tudor: inconclusive; BAZ2B inh: 40µM*; HP1b binding inh: 91%; TDP1 inh: 9%; Sfp inh: -10%

Results for COc1cccc(C2/C(=C(\O)c3ccc4c(c3)OCCO4)C(=O)C(=O)N2CCCN2CCOCC2)c1OC (stereo not given) ?
G9a inh: 3.5µM*; JMJD2A Tudor: -2%; BAZ2B inh: -3%; HP1b binding inh: 54%; TDP1 inh: 5%; Sfp inh: 14%

Results for CSc1ccc(CN(C)C(=O)c2cc(Cl)c3c(c2)OCCO3)cc1 ?
G9a inh: 56µM*; JMJD2A Tudor: -17%; BAZ2B inh: inconclusive; HP1b binding inh: 13%; TDP1 inh: 5%; Sfp inh: 4%

Results for Cc1ccc(C(=S)N2CCN(Cc3ccccc3)CC2)cc1 ?
G9a inh: inconclusive; JMJD2A Tudor: -21%; BAZ2B inh: inconclusive; HP1b binding inh: -6%; TDP1 inh: 3%; Sfp inh: 11µM*

What do the screens show for `CC(=O)c1ccc(NC(=O)CN2C(=O)COc3ccc(S(=O)(=O)N4CCCC4)cc32)cc1`?
G9a inh: 18%[59 µM]; JMJD2A Tudor: -2%; BAZ2B inh: -11%; HP1b binding inh: 30%; TDP1 inh: 0%; Sfp inh: 9%

How did Cc1[nH]n(-c2cccc([N+](=O)[O-])c2)c(=O)c1-c1ccccc1 do in these assays?
G9a inh: -51%; JMJD2A Tudor: -25%; BAZ2B inh: inconclusive; HP1b binding inh: 8%; TDP1 inh: 5%; Sfp inh: 20%

How did COc1ccc(NS(=O)(=O)c2cc(NC(=O)/C=C/c3cc(OC)ccc3OC)ccc2N2CCCCC2)cc1 do in these assays?
G9a inh: 6%[59 µM]; JMJD2A Tudor: -12%; BAZ2B inh: -31%; HP1b binding inh: 29%; TDP1 inh: -6%; Sfp inh: 26%

Results for COCCNC(=O)C(=O)NNS(=O)(=O)c1ccc(Cl)cc1 ?
JMJD2A Tudor: -1%; BAZ2B inh: 18%; HP1b binding inh: 45%; TDP1 inh: 3%; Sfp inh: -4%

What do the screens show for `Cc1ccc(S(=O)(=O)c2cn(Cc3cccc(F)c3)c3cc(N4CCCC4)c(F)cc3c2=O)cc1`?
G9a inh: 6%[59 µM]; JMJD2A Tudor: 6%; BAZ2B inh: 2%; HP1b binding inh: 30%; TDP1 inh: 4%

What do the screens show for `OCc1cc(CO)c(O)c(CCc2ccccc2)n1`?
G9a inh: -21%; JMJD2A Tudor: -4%; BAZ2B inh: -7%; HP1b binding inh: 63%; TDP1 inh: 4%; Sfp inh: 4%

How did O=C(/C=C/c1ccco1)Nc1ccc(Cl)c(S(=O)(=O)N2CCOCC2)c1 do in these assays?
G9a inh: 50µM*; JMJD2A Tudor: inconclusive; BAZ2B inh: inconclusive; HP1b binding inh: -13%; TDP1 inh: 8%; Sfp inh: inconclusive

What do the screens show for `C=CCn1c(=S)[nH]c2scc(-c3ccc(C)o3)c2c1=O`?
G9a inh: 50µM*; JMJD2A Tudor: inconclusive; BAZ2B inh: -1%; HP1b binding inh: -11%; TDP1 inh: 11%; Sfp inh: 28µM*

How did Cc1ccc(NC(=O)C2CCN(C(=O)[C@@H]3Cc4ccccc4CN3)CC2)cc1 do in these assays?
G9a inh: 56µM*; JMJD2A Tudor: -8%; BAZ2B inh: -11%; HP1b binding inh: 45%; TDP1 inh: 4%; Sfp inh: 2%

How did CN(C)CCCN(C(=O)c1ccc(S(=O)(=O)N(C)Cc2ccccc2)cc1)c1nc2c(F)cccc2s1 do in these assays?
G9a inh: -6%; JMJD2A Tudor: inconclusive; BAZ2B inh: inconclusive; HP1b binding inh: -10%; TDP1 inh: 9%; Sfp inh: -24%

How did CCN1C(=NCCOC)N[C@@H](c2cccc(C(F)(F)F)c2)C(C(=O)OC)=C1C do in these assays?
JMJD2A Tudor: 16µM*; BAZ2B inh: inconclusive; HP1b binding inh: 32%; TDP1 inh: 0%; Sfp inh: 3%

Screening results as filed in PubChem BioAssay.
